# Results from PubChem BioAssay (NCI).
# Compounds without any hit were thinned out: in the full panel of roughly 83,000, 20% have a hit.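 Single-concentration screen, 48 h exposure, 96-well plates. Endpoint: percent growth. Below 10 = active.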 Unmarked numbers belong to inactive results. The source made the active and inactive calls.
# What was measured:
# Assay in all cases: NCI-60 one-dose screen, 48 h (100 = growth as untreated, 0 = no growth, -100 = all killed)
# Settings in all cases: 10 µM unless noted
# SR leukemia = system: SR leukemia
# RPMI-8226 leukemia = system: RPMI-8226 leukemia
# OVCAR-8 ovarian = system: OVCAR-8 ovarian
# OVCAR-5 ovarian = system: OVCAR-5 ovarian
# OVCAR-4 ovarian = system: OVCAR-4 ovarian
# SK-OV-3 ovarian = system: SK-OV-3 ovarian
# IGROV1 ovarian = system: IGROV1 ovarian
# OVCAR-3 ovarian = system: OVCAR-3 ovarian
# HS 578T breast = system: HS 578T breast
# NCI/ADR-RES ovarian = system: NCI/ADR-RES ovarian
Compound,growth (SR leukemia),growth (RPMI-8226 leukemia),growth (OVCAR-8 ovarian),growth (OVCAR-5 ovarian),growth (OVCAR-4 ovarian),growth (SK-OV-3 ovarian),growth (IGROV1 ovarian),growth (OVCAR-3 ovarian),growth (HS 578T breast),growth (NCI/ADR-RES ovarian)
C[C@]12CCC(=O)C=C1CC[C@H]1[C@@H]3C[C@@H](O)[C@](O)(C(=O)CO)[C@@]3(C)C[C@H](O)[C@@]12F,96.3%,67.1%,92.8%,86.7%,95.7%,72.4%,97.6%,105%,115%,95.4%
N#Cc1ccc(-c2csc(Nc3ccc4nc5n(c(=O)c4c3)CCC5)n2)cc1,93.6%,109%,106%,103%,109%,176%,107%,116%,115%,105%
Cc1ccccc1NC(=O)N/C(N)=N/c1nc2ccccc2s1,8.11% (active),16.3%,19.7%,35.5%,65%,65%,14.7%,1.83% (active),42.1%,8.91% (active)
CC(C)C[C@H](NC(=O)/C=C/Cn1ccc2ccccc2c1=O)B(O)O,9.14% (active),11.1%,86.8%,47.2%,89.3%,69.2%,77%,0.848% (active),43.8%,106%
COc1cc(/C=C/C(=O)c2c(C)n([O-])c3ccc(Cl)cc3[n+]2=O)cc(OC)c1OC,11.8%,72.6%,50.8%,98.2%,71%,104%,-62.2% (active),102%,70.5%,73.5%
O=C1CNc2cc(Cl)ccc2N1,94.7%,103%,99.7%,102%,115%,106%,103%,108%,97.4%,108%
CNNc1ncnc2c1cnn2-c1ccc(S(N)(=O)=O)cc1,65.6%,94%,81.8%,99.8%,106%,115%,104%,87.7%,104%,87%
COc1ccc(Cl)cc1Nc1nc(C(F)(F)F)ccc1C(=O)N/N=C/c1c(Cl)cccc1Cl,22%,40.1%,55.2%,75.3%,39%,49.7%,29.6%,-2.74% (active),54.3%,49.9%
COCCOCCOCCOCCOc1ccc2c(c1)C(=O)c1nc3ncccc3c(=O)n1-2,-86.3% (active),-55.5% (active),0.221% (active),-98.6% (active),-15.3% (active),-4.3% (active),7.34% (active),-60.7% (active),-25.2% (active),0.343% (active)
COc1ccc(-c2nnc3c4[nH]cnc4ncn23)c(OC)c1,15.5%,9.32% (active),18.4%,17%,36.8%,11.4%,45.8%,13.4%,54.4%,17.6%
C/C(=C\CCc1ccsc1)CC/C=C(\C)CCCN1CCSCC1,53.6%,58%,99.9%,94.8%,84.3%,93.1%,94.1%,82.3%,93.2%,84.9%
NS(=O)(=O)c1ccc(-n2ncc3c(NC4CCCCC4)ncnc32)cc1,63.1%,91%,89.2%,90.9%,97.9%,108%,78%,128%,98.8%,88.6%
